From PubChem BioAssay come the findings set out here.

The source made the active and inactive calls.

One experiment has as its target Albumin (Bos taurus) (UniProt P02769). Put plainly: bovine serum albumin binders on microarray, profiling panel, artefact control for SMM control protein annotation, biochemical, small-molecule microarray, Alexa647 label, 635/667 nm fluorescence (AID 1118).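 Further: score merges 667 nm emission intensity and signal-to-noise per printed compound spot.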 To be noted: BSA-A647 binding, fluorescence 635 nm, higher = more signal.
Experiment [1] in a line: small-molecule microarray binders of probe aXIP, primary screen, biochemical, NeuroSMM set, 635/667 nm fluorescence (AID 1119).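 Further: probe is the protein aXip251-270 applied at 1 µg/mL to compound-printed slides; binding of probe to printed compounds measured as 667 nm fluorescence plus signal to noise.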 The settings on record: higher = more signal, called active from +8 up or from −8 down.
Experiment [2] is described as follows: small-molecule binders of probe aNOTCH3, primary screen, biochemical, small-molecule microarray, 635/667 nm fluorescence (AID 1120).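 Further: probe is a biotin-tagged antibody raised against NOTCH3 rather than NOTCH3 protein; score merges spot fluorescence near 667 nm with spot signal to noise.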 To be noted: higher = more signal.
Experiment [3] in a line: small-molecule binders of probe aNOTCH2, primary screen, biochemical, small-molecule microarray, 635/667 nm fluorescence (AID 1121).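 Further: score merges feature fluorescence read at 667 nm with its signal to noise.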 The settings on record: higher = more signal.
The target in experiment [4] is Carbonic anhydrase 2 (Homo sapiens) (UniProt P00918). Put plainly: CAII small-molecule binders, profiling panel, biochemical, small-molecule microarray, Alexa647-labelled CAII (AID 1122). To be noted: CAII-A647 binding fluorescence, higher = more signal.
A short description of experiment [5]: COS7 lysate on small-molecule microarray, probe aHis, 635 nm (AID 1123).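 Further: z-score combines 667nm fluorescence intensity with signal-to-noise per printed compound spot.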 The settings on record: COS7 cell lysate, fluorescence, higher = more signal.
Experiment [6] in a line: compound binding in COS7 lysate, probe aLAP1, primary screen, cell lysate, small-molecule microarray (AID 1124).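 Further: lysate comes from COS7 cells expressing LAP1 and is applied at 0.3 µg/mL; score merges spot fluorescence near 667 nm with signal-to-noise over triplicate slides.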 To be noted: probe aLAP1, fluorescence, higher = more signal.
Another experiment relates to Sam68 (KHDRBS1). Put plainly: Sam68 small-molecule binders, primary screen, biochemical, small-molecule microarray, 635 nm fluorescence (AID 1125).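 Further: score merges 667 nm channel intensity with signal to noise over triplicate slides.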 To be noted: small-molecule microarray binding, higher = more signal.
In experiment [7] the test system is Chordin-like protein 2 (CHRDL2). Put plainly: CHRDL2 small-molecule binders, primary screen, biochemical, small-molecule microarray, 635 nm fluorescence (AID 1126).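 Further: printed compound slides probed with Chrdl2 protein at 4 µg/mL for 1 h at 4 C; score merges 667 nm emission intensity with signal to noise over three replicate slides.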 The settings on record: small-molecule microarray binding, fluorescence 635 nm; higher = more signal.
For experiment [8], the target named is Concanavalin-A (Canavalia ensiformis) (UniProt P02866). Put plainly: ConA small-molecule binders, primary screen, artefact control for SMM control protein annotation, biochemical, small-molecule microarray, Alexa647 label, 635 nm (AID 1127).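 Further: z combines 667 nm emission intensity with signal-to-noise across three replicate slides.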 The settings on record: ConA-A647 binding fluorescence, higher = more signal.
Chain of Concanavalin-A (Canavalia ensiformis) (P02866 whole entry, looked up): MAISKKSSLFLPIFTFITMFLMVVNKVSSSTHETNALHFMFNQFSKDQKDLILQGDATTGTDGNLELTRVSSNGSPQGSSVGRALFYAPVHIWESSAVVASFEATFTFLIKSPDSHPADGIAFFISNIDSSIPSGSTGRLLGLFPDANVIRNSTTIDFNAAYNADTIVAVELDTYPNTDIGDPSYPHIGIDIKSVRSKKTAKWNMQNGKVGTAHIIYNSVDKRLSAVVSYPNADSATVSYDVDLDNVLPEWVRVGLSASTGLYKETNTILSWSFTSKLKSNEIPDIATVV

Chain of Albumin (Bos taurus) (P02769 whole entry, looked up): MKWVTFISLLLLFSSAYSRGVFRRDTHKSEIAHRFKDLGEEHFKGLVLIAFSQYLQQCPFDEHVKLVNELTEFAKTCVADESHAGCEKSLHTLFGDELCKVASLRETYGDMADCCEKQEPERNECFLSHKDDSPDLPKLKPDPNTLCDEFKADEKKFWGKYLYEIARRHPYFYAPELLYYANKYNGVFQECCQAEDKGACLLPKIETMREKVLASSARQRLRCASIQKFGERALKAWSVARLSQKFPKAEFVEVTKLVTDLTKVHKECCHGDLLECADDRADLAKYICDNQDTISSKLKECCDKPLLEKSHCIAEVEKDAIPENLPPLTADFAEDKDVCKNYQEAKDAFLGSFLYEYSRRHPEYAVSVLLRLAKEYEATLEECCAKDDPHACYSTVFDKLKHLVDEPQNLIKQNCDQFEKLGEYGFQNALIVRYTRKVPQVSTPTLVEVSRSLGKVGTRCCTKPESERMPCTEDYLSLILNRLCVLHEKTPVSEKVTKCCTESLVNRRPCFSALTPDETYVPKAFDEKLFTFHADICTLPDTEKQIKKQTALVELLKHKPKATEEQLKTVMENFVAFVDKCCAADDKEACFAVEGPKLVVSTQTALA

`CC(=O)NCCCC[C@@H]1NC(=O)[C@@H]2C[C@H](C(=O)NCCCCCC[N+](C)(C)C)[C@H](c3cccc(OCCO)c3)N2C1=O`: the composite z-score with Albumin (Bos taurus) is -0.384; in experiment [2], 0.163; in experiment [3], -0.0896; in experiment [4], 0.675; in experiment [5], 1.53; in experiment [6] it was 0.348. Moreover, the composite z-score in the experiment on Sam68 (KHDRBS1) was 1.22; in experiment [7] it was 1.13; in [8], 1.09. Also, the composite Z-score in experiment [1] was 0.13 (inactive).
In the case of `COc1ccc(CCNC(=O)[C@@]2(C)c3ccccc3C(=O)N(Cc3ccccc3)[C@H]2c2ccc(CO)cc2)cc1`, the composite z-score in the experiment with Albumin (Bos taurus) was 0.365; in experiment [2], 0.178; in experiment [3] it was -0.116; in [4], 0.446; in experiment [5] it was 1.51; in experiment [6], 0.941. Also, the results for the composite z-score (in the experiment with Sam68 (KHDRBS1); in experiment [7]; in experiment [8]) were 1.16, 0.594 and 1.14, respectively. In addition, in [1], the composite Z-score is 0.247 (inactive).
For the compound `COC(=O)[C@@]1(Cc2ccc(F)cc2)[C@H]2c3cc(C(=O)N4CCCC4)n(Cc4ccc(Cl)c(C(F)(F)F)c4)c3C[C@H]2CN1C(=O)c1ccccc1`, the composite z-score is 1.02 with Albumin (Bos taurus); 1.53 in [2]; 0.853 in [3]; 0.801 in [4]; 2.89 in [5]; 1.31 in experiment [6]. Besides, the composite z-score was 1.33 in the experiment on Sam68 (KHDRBS1), -0.804 in experiment [7] and 1.16 in experiment [8]. Also, the composite Z-score in experiment [1] is 0.267 (inactive).
`COC(=O)[C@@]1(Cc2ccc(OC)cc2)[C@H]2c3cc(C(=O)N4CCCC4)n(C[C@H](O)CO)c3C[C@H]2CN1C(=O)c1ccccc1`: the composite z-score with Albumin (Bos taurus) is 0.947; in experiment [2] it was 0.0824; in [3], 0.0817; in experiment [4], 0.869; in [5], 1.62; in [6], 0.226. The composite z-score was -0.0743 with Sam68 (KHDRBS1), -0.229 in experiment [7] and 0.556 in [8]. Moreover, the composite Z-score in experiment [1] is 0.509 (inactive).
As to `COc1ccc([Si](C)(C)[C@@H]2[C@@H](CCO)O[C@]3(C(=O)N(Cc4ccc(N5C(=O)c6cccc7cccc5c67)cc4)c4ccccc43)[C@H]2C)cc1`, the composite z-score with Albumin (Bos taurus) is 0.308; in experiment [2], -0.252; in experiment [3], -0.119; in experiment [4] it was 0.382; in experiment [5], 0.332; in experiment [6], 0.232. For the same compound, the figures for the composite z-score (in the experiment on Sam68 (KHDRBS1); in [7]; in experiment [8]) were -0.276, -0.161 and -0.259, respectively. In addition, in [1], the composite Z-score is 0.77 (inactive).
Turning to `O=C1[C@H]2C=C(Br)[C@H](C[C@@H]2OCCOCCO)[C@@]12CO2`, the composite z-score with Albumin (Bos taurus) was -0.335; in [2], -0.105; in experiment [3], -0.0418; in experiment [4] it was -0.122; in experiment [5], -0.146; in [6], 0.669. In addition, the values for the composite z-score (with Sam68 (KHDRBS1); in experiment [7]; in experiment [8]) were 0.421, 0.169 and 0.393, respectively. The composite Z-score in [1] is -0.0482 (inactive).
Take `CO[C@H]1O[C@H](CO)[C@@H](OC(=O)Nc2ccccc2-c2ccccc2)[C@H](OC(=O)Nc2ccccc2-c2ccccc2)[C@H]1OC(=O)Nc1ccccc1-c1ccccc1`: the composite z-score with Albumin (Bos taurus) was 0.784; in [2], 0.275; in [3], -0.0759; in [4], 0.503; in [5] it was 1.96; in experiment [6] it was -0.32. Moreover, the composite z-score with Sam68 (KHDRBS1) was determined as 1.3; in experiment [7] it was 0.0309; in experiment [8] it was 1.15. Further, in [1], the composite Z-score was 0.341 (inactive).
Take `CC(=O)NCCCC[C@@H]1NC(=O)[C@@H]2C[C@H](C(=O)NCc3ccc(F)cc3)[C@H](c3ccc(O)cc3)N2C1=O`: the composite z-score was -1.25 in the experiment with Albumin (Bos taurus); -0.0391 in [2]; -0.153 in experiment [3]; 0.715 in experiment [4]; 1.79 in experiment [5]; 0.453 in experiment [6]. The composite z-score with Sam68 (KHDRBS1) came to 1.02; in experiment [7], 0.526; in experiment [8] it was 1.15. Moreover, the composite Z-score in experiment [1] is 0.15 (inactive).
As to `Cc1ccc(N2C(=O)c3ccccc3[C@](C)(C(=O)NCCN3CCOCC3)[C@@H]2c2ccc(CO)cc2)nc1`, the composite z-score is -0.657 with Albumin (Bos taurus); -0.279 in experiment [2]; -0.14 in [3]; 0.494 in [4]; -0.0207 in [5]; 0.0322 in experiment [6]. Also, the composite z-score in the experiment on Sam68 (KHDRBS1) was -1.39; in experiment [7] it was -0.494; in [8], -0.828. Moreover, the composite Z-score in experiment [1] was -0.559 (inactive).
On to `CCN(CC)c1ccc(N2CC=CC34O[C@@H]5/C=C\CCC(C)OC(=O)C5[C@H]3C(=O)N(CCCCCCO)[C@@H]4C2=O)cc1` (stereo not given in full), for which the composite z-score with Albumin (Bos taurus) is 0.362; in [2], -0.204; in experiment [3] it was -0.224; in [4], 0.548; in experiment [5] it was -0.039; in [6] it was -0.458. Moreover, the composite z-score with Sam68 (KHDRBS1) was -0.264; in experiment [7], -0.143; in experiment [8], -0.285. The composite Z-score in experiment [1] was 0.184 (inactive).
As to `COC(=O)c1c2oc(c1C(=O)OC)C(=O)N[C@H](Cc1ccccc1)Cn1nncc1C1(CCCCC1)NC(=O)N[C@H](CO)CC2`, the composite z-score with Albumin (Bos taurus) was -0.399; in experiment [2], -0.143; in [3], -0.192; in [4], 0.163; in experiment [5], 0.388; in [6] it was -0.0073. The composite z-score in the experiment with Sam68 (KHDRBS1) worked out at 0.702; in [7], 0.419; in experiment [8] it was 0.0053. The composite Z-score in [1] is 0.699 (inactive).
`C/C=C/[C@H](CCn1cc([C@H](O)c2ccccc2)nn1)[Si](C)(C)c1ccc(OC)cc1`: the composite z-score in the experiment with Albumin (Bos taurus) was -0.7; in experiment [2], -0.359; in experiment [3], -0.181; in experiment [4], 0.017; in experiment [5], -0.092; in [6] it was 0.612. Besides, the composite z-score is -0.971 in the experiment on Sam68 (KHDRBS1), -0.4 in experiment [7] and -0.971 in experiment [8]. Further, the composite Z-score in experiment [1] was -0.0164 (inactive).
Take `COc1ccc([Si](C)(C)[C@@H]2[C@@H](CCO)O[C@]3(C(=O)N(Cc4ccccc4)c4ccc(N(C=O)c5ccccc5)cc43)[C@H]2C)cc1`: the composite z-score with Albumin (Bos taurus) is 0.624; in [2], -0.159; in [3], -0.0682; in experiment [4] it was 0.497; in experiment [5], 0.937; in experiment [6], 0.719. In addition, the composite z-score with Sam68 (KHDRBS1) was 0.601; in experiment [7], -0.15; in experiment [8], 0.762. The composite Z-score in experiment [1] is 1.04 (inactive).
In the case of `O=C(NCC(O)CO)[C@]1(CCS(=O)(=O)c2ccccc2)N=C(c2ccc(OCCCO)cc2)O[C@@H]1c1ccccc1` (stereo not given in full), the composite z-score was 1.11 with Albumin (Bos taurus); -0.095 in experiment [2]; -0.0392 in [3]; 0.761 in experiment [4]; 3.41 in [5]; 0.944 in [6]. The results for the composite z-score (with Sam68 (KHDRBS1); in [7]; in experiment [8]) were 1.23, -1.41 and 0.87, respectively. The composite Z-score in experiment [1] was -0.262 (inactive).
For the compound `CN(C)CCCC[C@@H]1NC(=O)[C@H]2C[C@@H](C(=O)NCCCCCNC(=O)CS)[C@@H](c3ccc(O)cc3)N2C1=O`, the composite z-score with Albumin (Bos taurus) was 0.74; in experiment [2], -0.374; in [3], -0.127; in experiment [4], -0.204; in [5] it was 0.268; in [6] it was -0.733. In addition, the composite z-score is -1.38 with Sam68 (KHDRBS1), -0.688 in [7] and 0.734 in experiment [8]. Also, the composite Z-score in experiment [1] was 0.157 (inactive).
For the compound `COc1ccc([Si](C)(C)[C@@H]2[C@@H](CCO)O[C@]3(C(=O)N(Cc4cccc(N5CCCCC5=O)c4)c4ccccc43)[C@H]2C)cc1`, the composite z-score with Albumin (Bos taurus) was 0.532; in [2], 0.134; in experiment [3] it was -0.123; in experiment [4], 0.361; in [5], 1.06; in experiment [6], 0.0492. In addition, the composite z-score in the experiment on Sam68 (KHDRBS1) amounted to 1.29; in experiment [7] it was 0.128; in experiment [8], 0.961. The composite Z-score in [1] is 0.6 (inactive).
Regarding `CCCCCN1CC=CC23O[C@@H]4C=CCCOC(=O)C4[C@H]2C(=O)N(CCCO)[C@@H]3C1=O` (stereo not given in full), the composite z-score in the experiment with Albumin (Bos taurus) is 0.538; in experiment [2], -0.157; in experiment [3], -0.155; in experiment [4], 0.343; in experiment [5] it was -0.0684; in experiment [6] it was 0.0581. Also, the results for the composite z-score (in the experiment on Sam68 (KHDRBS1); in experiment [7]; in experiment [8]) were -0.0504, -0.277 and 0.121, respectively. For the same compound, in [1], the composite Z-score is 0.33 (inactive).
